Measurements from PubChem BioAssay (NCATS).
Records with an inconclusive call do not appear. The source made the active and inactive calls. Unless noted, calls follow the shape of the dose curve; as a rule, active = well fitted curve in the direction sought with a large enough effect; inconclusive = small, poorly fitted or top-dose-only effect, or another doubt; inactive = no such curve, though single readings can be large; an effect the other way counts as inactive or inconclusive.

Legend:
[1] = biological target: Cytochrome P450 1A2 (Homo sapiens) (UniProt P05177); assay: p450-cyp1a2 (AID 410; calls by dose curve;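 also: -100% = full effect of reference inhibitor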)
Outline: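 Luminescent readout of luciferin formed from Luciferin-ME by human CYP1A2; data normalized against complete inhibition by 57 uM furafylline. Enzyme 20nM, substrate 100uM at Km, 100mM KPO4 buffer, 60 min reaction at room temperature.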

[2] = NFAT Signaling Pathway (AID 444; active = well fitted curve in either direction with a large enough effect, not every such curve was filed as active;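 also: carbachol stimulus at about its EC50 of 1 µM final; % is scaled to controls: 0 for no effect and ±100 for the full control effect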); conditions: Jurkat NFAT-bla M1, carbachol, beta-lactamase ratio, 5 h; at 17.2 µM (top of the series) unless noted
Outline: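 Jurkat cells with NFAT-driven β-lactamase reporter and co-expressed M1 receptor, stimulated with carbachol (final 1 uM, ~EC50), compound titration, 5 h at 37 °C. CCF4 loaded 1 h at RT; 460/530 nm ratio gave %activity and AC50.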

[3] = Stat Signaling Pathway (AID 446; active = well fitted curve in either direction with a large enough effect, not every such curve was filed as active;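 also: ME-180 cervical cancer cells given 40 pM IL-6 alongside compound; SIE-controlled beta-lactamase reporter measured as 460/530 nm FRET emission ratio; % is scaled to controls: 0 for no effect and ±100 for the full control effect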); conditions: ME-180 SIE beta-lactamase reporter, IL-6 stimulated, 5 h
Outline: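 ME-180 cells carrying a SIE-driven beta-lactamase reporter are stimulated with 40 pM IL-6 for 5 h at 37C in the presence of compound. The 460/530 nm FRET substrate ratio is read after 2.5 h at RT. Data are normalised to 300 pM IL-6 and to 125 nM JAK inhibitor controls.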

[4] = biological target: Mitogen-activated protein kinase 10 (Mus musculus) (UniProt Q61831); assay: JNK3 AlphaScreen Assay (AID 530; active = well fitted curve in either direction with a large enough effect, not every such curve was filed as active;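 also: kinase came from lysate of stimulated human HepG2 cells; signal reports phosphorylation of biotinylated GST-cJun 1-79 at Ser73 with 10 µM ATP; % is scaled to controls: 0 for no effect and ±100 for the full control effect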)
Outline: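 Pre-activated (IL-1β/TNFα) JNK3 in HepG2 lysates phosphorylates biotin-GST-cJun(1-79), 10 uM ATP; anti-phospho-cJun(Ser73) AlphaScreen read at room temperature, pH 7.6 Tris buffer. Compounds pre-incubated 15 min as titrations.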

[5] = biological target: 3',5'-cyclic-AMP phosphodiesterase 4B (Homo sapiens) (UniProt Q07343); assay: qHTS Assay for Inhibitors of PDE-IV (AID 607; active = well fitted activation curve with a large enough effect in the main read-out, with a control signal flat, not every such curve was filed as active; also: % of control where 0% means no effect)
Outline: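 HEK293 ACTOne cells with CNG channel (1000/well), endogenous PDE4; membrane potential dye, compounds up to 22.9 uM final. Fluorescence Ex 535/Em 590; RO 20-1724 (100 uM final) as reference.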

[6] = biological target: Guanine nucleotide-binding protein G(i) subunit alpha-1 (Homo sapiens) (UniProt P63096); assay: qHTS Assay for Inhibitors of RGS12 GoLoco Motif Activity (Green Fluorophore) (AID 879);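 also: 0% = labeled peptide with Gαi1 and full inhibition = labeled peptide alone without protein; negative values mean loss of peptide binding seen as reduced polarization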
Outline: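 Fluorescence polarization assay: 50 nM Gαi1 with 10 nM FITC-labeled RGS12 GoLoco peptide in 10 mM Tris pH 7.5, 150 mM NaCl, 0.1 mM GDP, 0.05% NP40, 10 min at room temperature with compound.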

[7] = biological target: Cytochrome P450 2C9 (Homo sapiens) (UniProt P11712); assay: qHTS Assay for Inhibitors and Substrates of Cytochrome P450 2C9 (AID 883); also: potency is read from the fitted curve at half-maximal effect; nearly all actives have a fitted effect of over 60% in size
Outline: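 Human CYP2C9 (10nM) with Luciferin-H at 100uM (its KM) in 25mM KPO4; compound preincubated 10 min at 37C, then NADPH regeneration for 60 min at 37C. Luciferin read by luminescence after detection reagent; normalized to 57uM sulphaphenazole as full inhibition.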

[8] = biological target: Cytochrome P450 3A4 (Homo sapiens) (UniProt P08684); assay: qHTS Assay for Activators of Cytochrome P450 3A4 (AID 885); also: nearly all actives have a fitted effect of over 65% in size
Outline: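 Human CYP3A4 (20 nM) with Luciferin-PPXE at 25 uM (its KM) in 200 mM KPO4; 10 min compound preincubation, then NADPH regeneration and 60 min reaction at RT. Luciferin read by luminescence; normalized to 57 uM ketoconazole full inhibition.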

[9] = qHTS Assay for Identification of Small Molecule Antagonists for NFkB Signaling Pathway (AID 895; active = well fitted inhibition curve with a large enough effect in the signal ratio, with a control signal flat, not every such curve was filed as active; the % refers to the signal ratio; also: % is scaled to controls: 0 for no effect and ±100 for the full control effect)
Outline: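 ME-180 NFkB-bla cells (beta-lactamase under NFkB response element), plated overnight, treated with compound then 10 pM TNF alpha (about EC50) for 5 hrs at 37 C. LiveBLAzer FRET read at 460/530 nm emission, 405 nm excitation.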

[10] = biological target: Muscarinic acetylcholine receptor M1 (Rattus norvegicus) (UniProt P08482); assay: qHTS Assay for Antagonists of Acetylcholine Muscarinic M1 Receptor: Measurement of IP-One Response (AID 944); also: nearly all actives have a fitted effect of over 75% in size
Outline: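 M1-CHO (rat), 2000 cells/well, overnight recovery; cpd 10 min; carbachol EC80 (200 nM), 30 min, HEPES buffer + 50 mM LiCl pH 7.4; IP-One HTRF, Ex 337, Em 620/665 nm.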

[11] = biological target: Pyruvate kinase (Leishmania mexicana) (UniProt Q27686); assay: qHTS Validation Assay for Inhibitors of Leishmania Mexicana Pyruvate Kinase (AID 945);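 also: 0% = DMSO only neutral control wells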
Outline: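 Compounds are tested as eight-point concentration series. Reactions contain 0.2 nM LmPYK E451W, 0.5 mM PEP, 0.1 mM ADP, 7 mM MgCl2 and 50 mM KCl at pH 7.2, run 1 h at room temperature, then read by PKLight luminescence.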

[12] = biological target: Pyruvate kinase PKM (Homo sapiens) (UniProt P14618); assay: qHTS Assay for Activators of Human Muscle Pyruvate Kinase (AID 954; active = well fitted curve in the direction sought with a large enough effect, not every such curve was filed as active;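 also: 0% = uninhibited enzyme and -100% = no enzyme or full thiadiazolimine inhibition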)
Outline: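 Purified human PKM2 (0.1 nM) with 0.5 mM PEP (Km) and 0.1 mM ADP in 50 mM imidazole pH 7.2, KCl, MgCl2, 1 h at room temperature; ATP formed read by coupled luciferase luminescence. Normalized to no-enzyme/110 uM thiadiazolimine inhibition; 0.3 nM enzyme column for activation.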

[13] = biological target: Alpha-galactosidase A (Homo sapiens) (UniProt P06280); assay: Counterscreen for Glucocerebrosidase Inhibitors: qHTS Assay for Human alpha-Galactosidase at pH 4.5 (AID 992); also: 0% is about no effect
Outline: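 Human enzyme (2 nM) with 80 uM 4-methylumbelliferyl alpha-D-galactopyranoside in 50 mM citric acid, 0.005% Tween-20, pH 4.5, 20 min at room temperature. Compounds 0.7 nM–77 uM; fluorescence Ex 365/Em 440 after pH 10 stop; AC50 from Hill fits.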

[14] = biological target: alpha-glucosidase (Oryza sativa, rice) (UniProt Q653V4); assay: Counterscreen for Glucocerebrosidase Inhibitors: qHTS Assay for Rice alpha-Glucosidase at pH 5.0 (AID 997);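 also: 0% = full activity with enzyme and -100% = basal without enzyme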
Outline: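 Rice alpha-glucosidase (4 nM final) with 400 uM 4-methylumbelliferyl-alpha-D-glucopyranoside in citrate buffer pH 5.0, 20 min at room temperature, stopped at pH 10; fluorescence 365/440 nm, compounds 0.7 nM–77 uM, AC50 from Hill fits.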

[15] = AP1 Signaling Pathway (AID 357; active = well fitted curve in either direction with a large enough effect, not every such curve was filed as active); conditions: ME-180 AP-1-bla reporter, EGF-induced, beta-lactamase ratio, 5 h; at 17.2 µM (top of the series) unless noted
Outline: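 A ratiometric CCF4 readout (405 nm excitation; 460 and 530 nm emission) quantified AP-1-driven beta-lactamase in ME-180 cells after 5 h with compound and EC50 EGF; AC50 values were derived for activators and inhibitors.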

[16] = biological target: Glucocorticoid receptor (Homo sapiens) (UniProt P04150); assay: GR-GFP Redistribution (AID 450;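 active = compounds whose dose series gives a full or clear partial fitted curve of increased nuclear translocation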; also: potency is read from the fitted curve at half-maximal effect)
[17] = qHTS Assay for Identification of Small Molecule Agonists for Hypoxia Response Element Signaling Pathway (AID 914; active = well fitted activation curve with a large enough effect in the signal ratio, with a control signal flat, not every such curve was filed as active; the % refers to the signal ratio; also: % of control where 0% means no effect); conditions: ME-180 (cervical carcinoma) HRE-bla reporter, beta-lactamase ratio, CoCl2, 17 h; activation: active compounds read high
Outline: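 A beta-lactamase reporter under hypoxia response element control in ME-180 cells served as the system. Compound titrations plus EC50 CoCl2 ran 17 h at 37 degrees Celsius; AC50 values were fitted from %Activity.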

[18] = biological target: Glucocorticoid receptor (Homo sapiens) (UniProt P04150); assay: GR-EFC Redistribution (AID 451; calls by dose curve; also: potency is read from the fitted curve at half-maximal effect); conditions: CHO-K1 GR-EFC translocation, beta-gal luminescence, 2 h
Outline: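 CHO-K1 cells expressing nuclear EA and GR-ED fragments of b-gal; compounds titrated up to 46 uM final, 2 h at 37 C. GR nuclear translocation read as complemented b-gal luminescence after 1 h RT detection.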

[19] = biological target: Cytochrome P450 3A4 (Homo sapiens) (UniProt P08684); assay: qHTS Assay for Inhibitors and Substrates of Cytochrome P450 3A4 (AID 884); also: potency is read from the fitted curve at half-maximal effect; nearly all actives have a fitted effect of over 50% in size
Outline: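 20 nM human CYP3A4 with 25 uM Luciferin-PPXE (at KM) in 200 mM KPO4, preincubated 10 min with compound; NADPH regeneration started a 60 min RT reaction. Luciferin detected by luminescence, normalized to 57 uM ketoconazole as full inhibition.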

[20] = biological target: Cytochrome P450 2D6 (Homo sapiens) (UniProt P10635); assay: qHTS Assay for Inhibitors and Substrates of Cytochrome P450 2D6 (AID 891);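 also: luciferin methyl ether substrate demethylated by CYP2D6 with NADPH regeneration; % is scaled to controls: 0 for no effect and ±100 for the full control effect; nearly all actives have a fitted effect of over 60% in size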
Outline: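 Human CYP2D6 (5 nM) with 30 uM Luciferin-ME EGE (at Km) in 100 mM KPO4, compound preincubated 10 min, then NADPH regeneration system for 60 min at room temperature. Luciferin read by luminescence; normalized to 1.43 uM quinidine.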

3',5'-cyclic-AMP phosphodiesterase 4B (Homo sapiens), sequence (Q07343 whole entry, looked up): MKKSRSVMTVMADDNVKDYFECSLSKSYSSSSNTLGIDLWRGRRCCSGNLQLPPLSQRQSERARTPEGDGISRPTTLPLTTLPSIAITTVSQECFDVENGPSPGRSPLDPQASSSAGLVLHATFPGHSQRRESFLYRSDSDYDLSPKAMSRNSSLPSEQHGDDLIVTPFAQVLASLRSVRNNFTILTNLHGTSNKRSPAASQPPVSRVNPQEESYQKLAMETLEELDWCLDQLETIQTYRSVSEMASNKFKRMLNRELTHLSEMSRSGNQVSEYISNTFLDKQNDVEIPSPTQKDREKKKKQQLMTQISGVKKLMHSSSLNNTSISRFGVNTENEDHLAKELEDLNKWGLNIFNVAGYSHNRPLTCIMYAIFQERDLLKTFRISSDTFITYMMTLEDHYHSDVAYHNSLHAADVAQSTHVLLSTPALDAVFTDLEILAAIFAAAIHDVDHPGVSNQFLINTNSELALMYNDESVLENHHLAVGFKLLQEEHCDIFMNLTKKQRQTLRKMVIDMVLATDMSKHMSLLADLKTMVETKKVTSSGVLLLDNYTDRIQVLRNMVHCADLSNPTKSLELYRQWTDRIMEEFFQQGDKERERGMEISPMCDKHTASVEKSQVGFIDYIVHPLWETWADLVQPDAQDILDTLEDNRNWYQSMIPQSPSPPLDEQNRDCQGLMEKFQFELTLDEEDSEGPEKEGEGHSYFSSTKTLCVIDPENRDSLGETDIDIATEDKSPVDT
Cytochrome P450 3A4 (Homo sapiens), sequence (P08684 whole entry, looked up): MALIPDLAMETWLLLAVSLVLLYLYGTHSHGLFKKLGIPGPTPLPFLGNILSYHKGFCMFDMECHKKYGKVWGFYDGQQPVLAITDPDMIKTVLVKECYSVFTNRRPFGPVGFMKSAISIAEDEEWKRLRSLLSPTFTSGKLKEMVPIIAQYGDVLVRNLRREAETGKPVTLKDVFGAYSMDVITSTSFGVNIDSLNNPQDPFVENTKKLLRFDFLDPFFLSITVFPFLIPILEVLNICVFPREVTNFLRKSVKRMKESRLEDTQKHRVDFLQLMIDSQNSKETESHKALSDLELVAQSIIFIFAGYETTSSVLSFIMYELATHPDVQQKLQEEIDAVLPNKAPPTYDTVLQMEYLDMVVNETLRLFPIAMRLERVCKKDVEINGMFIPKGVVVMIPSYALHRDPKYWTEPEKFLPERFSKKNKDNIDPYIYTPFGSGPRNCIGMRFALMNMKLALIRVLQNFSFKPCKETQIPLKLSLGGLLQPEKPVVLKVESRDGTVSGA
Cytochrome P450 1A2 (Homo sapiens), sequence (P05177 whole entry, looked up): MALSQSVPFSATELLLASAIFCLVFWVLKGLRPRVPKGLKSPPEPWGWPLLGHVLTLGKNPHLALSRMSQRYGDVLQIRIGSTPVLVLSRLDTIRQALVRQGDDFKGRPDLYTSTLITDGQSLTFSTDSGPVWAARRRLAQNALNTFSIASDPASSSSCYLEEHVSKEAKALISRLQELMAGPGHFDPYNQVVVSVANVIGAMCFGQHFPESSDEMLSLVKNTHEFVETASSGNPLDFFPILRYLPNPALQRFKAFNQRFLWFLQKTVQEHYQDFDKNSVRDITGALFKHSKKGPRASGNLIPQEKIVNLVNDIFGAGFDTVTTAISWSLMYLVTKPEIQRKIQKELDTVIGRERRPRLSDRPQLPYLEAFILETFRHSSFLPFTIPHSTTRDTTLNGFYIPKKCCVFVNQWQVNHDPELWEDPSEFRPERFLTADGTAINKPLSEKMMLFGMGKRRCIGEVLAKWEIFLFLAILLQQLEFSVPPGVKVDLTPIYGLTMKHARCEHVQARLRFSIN
Glucocorticoid receptor (Homo sapiens), sequence (P04150 whole entry, looked up, the tested form may be a part): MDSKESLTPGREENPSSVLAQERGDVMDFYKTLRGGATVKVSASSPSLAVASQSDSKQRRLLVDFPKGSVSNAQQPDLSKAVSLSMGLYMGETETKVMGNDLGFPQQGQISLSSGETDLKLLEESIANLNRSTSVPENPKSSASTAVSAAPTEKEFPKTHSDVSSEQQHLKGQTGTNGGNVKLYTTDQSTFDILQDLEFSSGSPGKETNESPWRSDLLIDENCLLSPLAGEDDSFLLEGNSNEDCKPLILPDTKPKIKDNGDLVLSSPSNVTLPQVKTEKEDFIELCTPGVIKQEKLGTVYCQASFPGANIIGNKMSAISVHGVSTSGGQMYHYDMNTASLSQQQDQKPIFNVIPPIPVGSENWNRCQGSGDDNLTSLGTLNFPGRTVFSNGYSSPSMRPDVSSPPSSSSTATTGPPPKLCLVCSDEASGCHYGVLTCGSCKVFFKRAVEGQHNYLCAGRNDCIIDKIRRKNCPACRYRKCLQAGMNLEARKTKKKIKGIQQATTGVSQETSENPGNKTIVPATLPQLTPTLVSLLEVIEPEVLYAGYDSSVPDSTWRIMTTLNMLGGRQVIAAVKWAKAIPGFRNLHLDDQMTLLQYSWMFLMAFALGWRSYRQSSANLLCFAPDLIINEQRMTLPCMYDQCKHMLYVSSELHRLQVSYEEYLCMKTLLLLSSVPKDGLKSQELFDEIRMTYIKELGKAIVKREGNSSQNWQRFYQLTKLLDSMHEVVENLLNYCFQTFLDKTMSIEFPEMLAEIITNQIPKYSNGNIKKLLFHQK
Pyruvate kinase PKM (Homo sapiens), sequence (P14618 whole entry, looked up): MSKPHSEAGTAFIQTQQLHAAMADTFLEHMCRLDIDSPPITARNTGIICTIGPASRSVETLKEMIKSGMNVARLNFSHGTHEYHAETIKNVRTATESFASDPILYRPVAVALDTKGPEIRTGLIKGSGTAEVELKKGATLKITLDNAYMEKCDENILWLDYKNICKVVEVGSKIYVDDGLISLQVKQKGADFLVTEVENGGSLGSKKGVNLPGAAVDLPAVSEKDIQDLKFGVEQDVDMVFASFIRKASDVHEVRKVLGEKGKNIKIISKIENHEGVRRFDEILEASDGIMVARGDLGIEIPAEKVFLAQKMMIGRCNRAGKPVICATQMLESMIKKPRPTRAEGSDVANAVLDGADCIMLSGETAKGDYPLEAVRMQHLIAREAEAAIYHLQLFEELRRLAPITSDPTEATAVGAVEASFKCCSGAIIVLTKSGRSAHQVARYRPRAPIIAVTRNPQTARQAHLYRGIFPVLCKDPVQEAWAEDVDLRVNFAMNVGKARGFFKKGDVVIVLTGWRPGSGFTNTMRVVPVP
Alpha-galactosidase A (Homo sapiens), sequence (P06280 whole entry, looked up): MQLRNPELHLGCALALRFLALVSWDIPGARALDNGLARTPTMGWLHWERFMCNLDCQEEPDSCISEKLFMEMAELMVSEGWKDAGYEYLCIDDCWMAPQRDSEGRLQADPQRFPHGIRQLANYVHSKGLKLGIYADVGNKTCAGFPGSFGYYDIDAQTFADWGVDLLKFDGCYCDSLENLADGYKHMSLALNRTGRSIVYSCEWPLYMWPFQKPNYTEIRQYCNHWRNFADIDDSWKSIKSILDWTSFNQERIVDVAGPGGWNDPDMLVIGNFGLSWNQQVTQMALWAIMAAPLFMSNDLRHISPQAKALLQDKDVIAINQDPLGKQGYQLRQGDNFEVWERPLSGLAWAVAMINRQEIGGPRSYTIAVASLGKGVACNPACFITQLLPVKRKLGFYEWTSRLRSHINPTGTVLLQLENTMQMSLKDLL
Pyruvate kinase (Leishmania mexicana), sequence (Q27686 2-499 E452W): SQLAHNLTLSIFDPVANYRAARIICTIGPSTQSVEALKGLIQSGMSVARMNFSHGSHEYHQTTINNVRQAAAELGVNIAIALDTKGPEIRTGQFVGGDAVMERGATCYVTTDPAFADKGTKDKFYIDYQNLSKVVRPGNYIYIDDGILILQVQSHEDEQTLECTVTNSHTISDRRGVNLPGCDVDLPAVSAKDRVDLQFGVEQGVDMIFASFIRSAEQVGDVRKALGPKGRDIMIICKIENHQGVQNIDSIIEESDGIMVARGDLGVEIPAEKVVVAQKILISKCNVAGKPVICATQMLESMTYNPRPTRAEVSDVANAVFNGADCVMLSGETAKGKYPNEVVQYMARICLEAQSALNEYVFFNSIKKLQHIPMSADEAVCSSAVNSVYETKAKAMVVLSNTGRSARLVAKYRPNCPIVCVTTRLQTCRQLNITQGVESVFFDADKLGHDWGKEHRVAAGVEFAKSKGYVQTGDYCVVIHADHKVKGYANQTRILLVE
Guanine nucleotide-binding protein G(i) subunit alpha-1 (Homo sapiens), sequence (P63096 whole entry, looked up): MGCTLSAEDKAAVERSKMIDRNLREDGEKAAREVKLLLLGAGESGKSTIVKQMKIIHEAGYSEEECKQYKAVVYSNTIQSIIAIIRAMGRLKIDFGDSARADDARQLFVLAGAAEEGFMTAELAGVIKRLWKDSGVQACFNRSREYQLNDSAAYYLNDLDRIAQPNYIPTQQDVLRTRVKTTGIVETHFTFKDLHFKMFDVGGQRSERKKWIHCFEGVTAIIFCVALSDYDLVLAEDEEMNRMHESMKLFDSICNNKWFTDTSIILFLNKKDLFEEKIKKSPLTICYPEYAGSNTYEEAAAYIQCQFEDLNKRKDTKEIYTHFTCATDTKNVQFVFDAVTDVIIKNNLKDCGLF
Cytochrome P450 2D6 (Homo sapiens), sequence (P10635 whole entry, looked up): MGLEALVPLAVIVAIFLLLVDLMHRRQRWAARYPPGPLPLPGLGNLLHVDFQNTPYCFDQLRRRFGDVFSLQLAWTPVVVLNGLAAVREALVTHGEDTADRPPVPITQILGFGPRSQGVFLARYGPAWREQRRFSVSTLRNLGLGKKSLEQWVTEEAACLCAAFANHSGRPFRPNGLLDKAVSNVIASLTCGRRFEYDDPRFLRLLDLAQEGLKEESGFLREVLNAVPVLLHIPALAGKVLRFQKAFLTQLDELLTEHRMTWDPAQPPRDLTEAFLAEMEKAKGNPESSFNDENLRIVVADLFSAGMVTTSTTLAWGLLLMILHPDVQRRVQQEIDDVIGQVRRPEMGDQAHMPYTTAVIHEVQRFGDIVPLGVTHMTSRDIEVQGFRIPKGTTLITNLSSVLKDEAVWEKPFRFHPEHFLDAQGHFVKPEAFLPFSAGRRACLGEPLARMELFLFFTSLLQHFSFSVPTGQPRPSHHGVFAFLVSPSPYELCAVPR

COc1cc([C@H]2c3cc4c(cc3[C@@H](O)[C@@H]3COC(=O)[C@H]23)OCO4)cc(OC)c1OC
active: Potency [7] 6.31 µM
inactive: Potency [1] | activity change, negative = inhibition [2] -22.1% [at 38 µM] | activity, negative = inhibition ([3]; at 17.2 µM (top of the series)) 16.9% | activity, negative = inhibition ([3]; at 38 µM (top of the series)) -4.5% | Potency [4] | Potency [5] | outcome [6] | Potency [8] | Potency [9] | Potency [10] | Potency [11] | outcome [12] | outcome [13] | outcome [14]

CCOC(=O)c1ccc(N=Cc2nc(-c3ccccc3)oc2OC(C)=O)cc1
inactive: activity change, negative = inhibition [15] -16.3% | Potency [16] > 20.6 µM

Cc1cc(C)c(C#N)c(SCc2[nH]nc3c2C(c2ccccc2)C(C#N)=C(N)O3)n1 (stereo not given)
inactive: activity change, negative = inhibition [15] -21.7% | Potency [16] > 20.6 µM | activation [17] -8.62%

CC[C@]1(O)C[C@H]2CN(CCc3c([nH]c4ccccc34)[C@](C(=O)OC)(c3cc4c(cc3OC)N(C=O)[C@H]3[C@@](O)(C(=O)OC)[C@H](OC(C)=O)[C@@]5(CC)C=CCN6CC[C@]43[C@H]65)C2)C1
active: Potency [19] 3.98 µM
inactive: Potency [1] | activity change, negative = inhibition [2] -8.89% [at 38 µM] | activity, negative = inhibition ([3]; at 17.2 µM (top of the series) unless noted) -14.3% [at 38 µM] | Potency [16] > 46 µM | Potency [18] > 46 µM | Potency [5] | outcome [6] | Potency [8] | Potency [20] | Potency [9] | Potency [11] | outcome [12] | outcome [13] | outcome [14]
